# Source: the supplement of paper PMC3334620
# Whole data set: some 33,000 sequences, median “E-score (-0.5 to 0.5)” near -0.016, cut for the highest 2% near 0.32. What follows is part of a selection rich in the highest values, with near analogues and random picks from the rest.
# Target: T1, Stp1 (UniProt B3LFK1)
# T1 sequence: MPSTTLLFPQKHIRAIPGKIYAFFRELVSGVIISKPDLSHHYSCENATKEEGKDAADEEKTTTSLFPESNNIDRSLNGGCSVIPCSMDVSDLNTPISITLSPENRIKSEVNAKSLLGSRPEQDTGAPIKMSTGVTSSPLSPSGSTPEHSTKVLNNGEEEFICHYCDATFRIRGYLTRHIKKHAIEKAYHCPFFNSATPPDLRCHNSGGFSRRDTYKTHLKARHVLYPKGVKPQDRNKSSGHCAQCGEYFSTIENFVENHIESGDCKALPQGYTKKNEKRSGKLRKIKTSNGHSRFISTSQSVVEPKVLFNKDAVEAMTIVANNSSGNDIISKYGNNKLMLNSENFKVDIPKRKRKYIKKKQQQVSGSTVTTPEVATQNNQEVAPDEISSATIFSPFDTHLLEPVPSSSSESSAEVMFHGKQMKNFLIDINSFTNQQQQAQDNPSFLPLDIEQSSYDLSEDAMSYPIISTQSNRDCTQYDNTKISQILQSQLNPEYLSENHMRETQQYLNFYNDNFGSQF
# Assay: PBM E-score (8-mer binding enrichment) (E-score (-0.5 to 0.5)); higher = stronger / more preferred TF binding
# Conditions: protein concentration: 200 nM; construct: GST-full length
# Procedure: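 Universal 'all 10-mer' protein binding microarrays (Agilent AMADID 015681) probed with GST-tagged S. cerevisiae TFs (full-length or DBD) made by in vitro transcription/translation (PURExpress), about 100-200 nM. Bound TF was detected with fluorescent anti-GST. Each ungapped 8-mer (which stands for itself and its reverse complement) is scored by the PBM enrichment score (E-score), a modified Wilcoxon-Mann-Whitney statistic from -0.5 to +0.5, computed with the Universal PBM Analysis Suite. Scale: above 0.35 generally sequence-specific binding.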
row,Sequence,PBM E-score
1,GAAACGGA,0.132
2,CTCCGTAC,0.184
3,CGCACCAC,0.063
4,AGGCATTA,0.228
5,ACGGCACG,0.484
6,CCCGTGGA,-0.0712
7,CTTTTAGA,0.0884
8,ACCGCCCC,-0.144
9,CCGCCCCG,0.273
10,CAGACGCC,0.114
11,GTGCCTTA,0.367
12,TCGAGGCA,0.195
13,TCCGTAAA,0.0695
14,ATTCTAAG,0.126
15,ACGTGCGA,0.00881
16,ACCACGGC,0.327
17,ATATTAGG,0.0795
18,CCGTGCGC,0.433
19,CGACGGCA,0.299
20,ATGCCGCG,0.475
21,AGGCGGCG,0.391
22,AAGCGGAG,-0.0617
23,GGCCACAC,0.0354
24,AACGCCTA,0.0856
25,CTGCGGCC,0.214

row,Sequence,PBM E-score
1,GAGGCACA,0.332
2,CTAGCCGC,0.395
3,GCCGCGCA,0.476
4,GCACGGAC,0.28
5,AAAGCACT,-0.0405
6,GGCGTTTA,0.337
7,ACAAGGCA,0.315
8,AGTGCGGG,-0.0896
9,AAAAGCCG,0.326
10,CGGGCACG,0.139
11,GGACTGCA,-0.229
12,ACGGCCGA,0.191
13,AGCGGCAT,0.406
14,GCAATGGC,-0.116
15,ACGGTCTC,-0.041
16,AGTCATTG,-0.381
17,GGATGCCC,-0.245
18,GCTCTCGA,-0.144
19,CCATGCCA,0.148
20,TAATTTCA,0.242
21,CGCGGCAG,0.378
22,AATATAAG,0.32
23,ATTTCCGG,-0.0307
24,ATGGCGTG,0.102
25,AACCGCCG,0.324

row,Sequence,PBM E-score
1,ATTCGCCA,0.0506
2,CCGCACGA,0.27
3,AGACGCGC,0.0493
4,GAGTACTA,0.051
5,ATCTAAAG,-0.0363
6,GCCGTGAC,0.294
7,CACGCGGG,0.143
8,CATGCCGC,0.427
9,GCAACAGC,0.0755
10,GAAGGCAA,0.218
11,AACCGCGC,0.167
12,ACAAACGG,0.352
13,CATCGCGG,0.0513
14,CGCGTTTA,-0.0505
15,CCCTAGGA,-0.314
16,CGCGCAGA,0.22
17,AGGCATTC,0.106
18,CAACGCCC,0.0959
19,CCGAGGAG,-0.0986
20,CCGTACAA,0.35
21,CCCTGATC,-0.255
22,GGCGGCCC,0.0299
23,AATAAATG,0.219
24,ATATCGCG,0.127
25,AAGCGGCG,0.458

row,Sequence,PBM E-score
1,AGGCGTCC,-0.0371
2,ACACGGTG,0.154
3,CTCGGCAC,0.3
4,GAACAGGC,-0.0513
5,CGTCTTAG,0.0086
6,AGCGCCCA,-0.225
7,CCGTGCCG,0.47
8,ACGGCCAC,0.3
9,GGGCGCGA,0.28
10,AAAGAAAT,0.128
11,GAGACGGC,0.411
12,TACCCTAA,-0.0225
13,CTTGGTTC,0.197
14,GCCGAGGA,0.0308
15,ACTAAAGT,-0.0712
16,GCGATGCC,0.319
17,CAGGATTC,-0.173
18,CAAGTCGG,-0.0998
19,GCCTACAC,-0.0439
20,ATTGGTGA,-0.0777
21,CAGACCCC,-0.381
22,CGATCAAG,-0.0842
23,AATGTAGC,-0.0806
24,GCCACGGC,0.469
25,CCTGCGCC,0.295

row,Sequence,PBM E-score
1,CAGTGCCG,0.453
2,AAGCGGAA,0.0259
3,CAGTGCCC,0.108
4,ACACCGAA,0.0644
5,CGCCATGC,0.226
6,AGACGGCT,0.343
7,GGAGTGAA,-0.0852
8,GGCTGACA,0.0532
9,AGGCCGCA,0.162
10,GCCGTAAC,0.33
11,CCGCACCG,0.288
12,GACAATGA,-0.247
13,AGGCCAGA,-0.103
14,GGGCGCCA,0.309
15,GTCTGTCA,-0.00712
16,GCGCCTCA,0.401
17,CTCGGCGC,0.382
18,ACGAGGCG,0.457
19,ATGAGCTG,-0.175
20,AACAGCGT,0.0405
21,AGGTGGCA,0.218
22,ACCCTAGA,-0.227
23,ACGCACGG,0.419
24,CCGGCGAG,0.0395
25,CATGGTTA,0.105

row,Sequence,PBM E-score
1,GGCGCGAA,0.37
2,CACCGTAA,0.00961
3,GACTTGGC,-0.232
4,AGTTATCG,0.106
5,TCTCGAGA,-0.01
6,ATGAGAGG,-0.118
7,ACAAGATG,-0.052
8,ACCGCCGG,-0.0408
9,CGAGCCGA,0.124
10,GGATTGAA,-0.0161
11,CTGACCAG,-0.136
12,ACCGGCAT,0.0121
13,AGCGCCGG,0.174
14,GCCGCCTA,0.185
15,GCACGGGC,0.19
16,AGCACTAA,0.132
17,CGCCGCCC,0.346
18,CCGCGACG,0.197
19,ATCCGTGC,0.41
20,CACGGCTG,0.363
21,CGCCGAAG,0.13
22,GAGGCAGA,-0.118
23,GTCAAATA,0.0762
24,ATACTCAG,0.06
25,ACGCCTCA,0.313

row,Sequence,PBM E-score
1,CAGAAAGG,0.0864
2,AGATGCAA,-0.0126
3,AAGCCGGG,-0.211
4,AATGGCAG,0.0303
5,AGTGCCCA,0.0772
6,CAGGAGCC,-0.0638
7,AGTTTATA,0.153
8,CGCTTGGC,0.0526
9,TAATAGCA,-0.0461
10,CGGCGAGC,0.307
11,AGACGCCC,0.0951
12,AATCCGCG,0.111
13,CGCTAGGA,-0.0128
14,ATTACGGG,-0.199
15,CTGCCCCC,-0.327
16,ACGGCAGA,0.367
17,AAGTGCCA,0.163
18,ACGCCTTA,0.294
19,CTGCTTCA,-0.155
20,GACCGAGC,-0.228
21,ATCGTTTC,-0.0261
22,ATGCGGCC,0.331
